The values below come from PubChem BioAssay (NCATS).

Records with an inconclusive call do not appear. Where a call stands in place of a potency, no number is given. Unmarked numbers belong to inactive results. Calls of active or inactive are those of the source. Calls follow the shape of the dose curve; as a rule, active = well fitted cell-killing curve with a large enough effect; inconclusive = small, poorly fitted or top-dose-only effect, or effect the other way; inactive = no such curve, though single readings can be large or run the other way.
Potency is read from the fitted curve at half-maximal effect.

The nature of the assay: Viability qHTS for spleen associated tyrosine kinase inhibitor (SYKi) drug resistant MV4-11 cells (AID 1963824). Also: nearly all actives have a fitted effect of over 35% in size. The conditions noted are these: SYKi-resistant MV4-11 viability, CellTiter-Glo, 72 h; series mostly up to 45 µM. In a few lines:
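SYK-inhibitor-resistant MV4-11 AML cells were seeded at 500 per well onto compound and cultured 72 hours (37 °C, 5% CO2). CellTiter-Glo was then added, and after 10 min at room temperature, luminescence gave viability.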
(In general: In qHTS, concentration-response curves come from the screen itself.)
As to `CC1=CC(=O)CC(C)(C)C1CCC(C)O[C@@H]1O[C@H](CO)[C@@H](O)[C@H](O)[C@H]1O` (stereo not given in full), the Potency result is “inactive”. For the compound `CC(C)CN(CC(=O)N(CCCN1CCCC1=O)CC(N)=O)C(=O)CNCCc1ccccc1F`, the Potency result is “inactive”. In the case of `Clc1ccccc1CNCC1CCC(CNCc2ccccc2Cl)CC1` (stereo not given), the Potency was 14.6 µM (active).

Consider `C#CCN(Cc1cc2c(=O)n(C)c(CN3CCN(C)CC3)nc2cc1Cl)c1ccc(C(=O)NCc2cccnc2)cc1`, for which the Potency result is “inactive”. Same read-out and setting: for `Cn1ccnc1CCOC(c1cc2nccc(C(=O)O)c2[nH]1)c1ccccc1Cl` (stereo not given) the value was “inactive”; for `OC[C@H]1O[C@@H](O[C@@H]2OC=C[C@H]3[C@H](O)[C@@H]4O[C@]4(CO)[C@@H]23)[C@H](O)[C@@H](O)[C@@H]1O`, “inactive”; for `C/C=C1/[C@H](O[C@@H]2O[C@H](CO)[C@@H](O)[C@H](O)[C@H]2O)OC=C(C(=O)OC)[C@H]1CC(=O)OCCc1ccc(O)c(O)c1`, “inactive”. For `CCn1c2ccccc2c2cc(Nc3ccnc(NCCCN4CCOCC4)n3)ccc21`, the Potency is 2.59 µM (active). Same read-out and setting: to `Cc1cc(-c2cc(O)ccc2Cl)cc2nnc(Nc3ccc(OCCN4CCCC4)cc3)nc12` belongs 1.84 µM (active); to `C/C1=C\[C@H]2OC(=O)[C@@H](C)[C@@H]2CC/C(C(=O)O)=C/CC1`, “inactive”. On to `COC(=O)C1=CO[C@@H](O[C@@H]2O[C@H](CO)[C@@H](O)[C@H](O)[C@H]2O)[C@@H]2[C@@H](C)[C@@H](O)C[C@H]12`, for which the Potency result was “inactive”. `O=C(NCCO)c1cccc(-c2cc(Nc3ccc(OC(F)(F)F)cc3)ncn2)c1`: the Potency was 5.8 µM (active). On the same count and under the same terms, to `COC(=O)C1=CO[C@@H](O[C@@H]2O[C@H](CO)[C@@H](O)[C@H](O)[C@H]2O)[C@@H]2[C@@H](C(=O)OC)[C@@H](O)C(O)[C@H]12` (stereo not given in full) belongs “inactive”; to `CC(/C=C/[C@]1(O)[C@@]2(C)CO[C@@]1(C)C[C@@H](O)C2)=C\C(=O)O[C@@H]1O[C@H](CO)[C@@H](O)[C@H](O)[C@H]1O`, “inactive”. Consider `CCCc1cc(C)[nH]c(=O)c1CNC(=O)c1cc(-c2ccnc(N3CCN(C)CC3)c2)cc2c1cnn2C(C)C`, for which the Potency is 11.8 µM (active). On the same count and under the same terms, for `C=C1CC[C@H](O)CC1=C/C=C1\CCC[C@]2(C)[C@@H]([C@H](C)/C=C/[C@H](C)C(C)C)CC[C@@H]12` the value was 9.2 µM (active); for `CC12CCC(C(OC3OC(COC4OCC(O)(CO)C4O)C(O)C(O)C3O)C1)C(C)(C)O2` (stereo not given), “inactive”; for `O=C(O[C@H]1[C@@H]2C=CO[C@@H](O[C@@H]3O[C@H](CO)[C@@H](O)[C@H](O)[C@H]3O)[C@@H]2[C@@]2(CO)O[C@@H]12)c1ccc(O)c(O)c1`, “inactive”. With `O=C(O)c1ccnc(-c2cc(C(=O)NCCc3ccccc3)ccn2)c1`, the Potency result is “inactive”. Same read-out and setting: for `C[C@@H]1C(=O)O[C@H]2CC34[C@H]5C[C@@H](C(C)(C)C)C36[C@@H](OC(=O)[C@@H]6O)OC4(C(=O)O5)[C@]21O` (stereo not given in full) the value was “inactive”. On the same count and under the same terms, for `NS(=O)(=O)c1cc2c(cc1Cl)NC(CSCc1ccccc1)=NS2(=O)=O` the value was “inactive”. Consider `COc1cc(-c2cc(-c3ccc(N4CCNCC4)cc3)cnc2C)cc(OC)c1OC`, for which the Potency was 8.33 µM (active). Still for that read-out and setting: for `Cn1cc(C2=C(c3coc4ccccc34)C(=O)NC2=O)c2cc(Br)ccc21` the value was 7.31 µM (active); for `C=C1[C@H]2CC[C@H](C(=O)O)[C@@]23CC[C@H](C3)C1(C)C`, “inactive”; for `C=C1[C@@H](OC(C)=O)CC[C@@]2(C)[C@@H](OC(C)=O)[C@H](OC(C)=O)C3=C(C)C[C@H](OC(=O)C(C)CC)[C@@H]([C@@H](OC(C)=O)[C@H]12)C3(C)C` (stereo not given in full), 1.22 µM (active). In the case of `CC(O)(C(=O)C1CC1(CO)COC1OC(CO)C(O)C(O)C1O)C1C(O)CC2C3CC=C4CC(O)CC(O)C4(C)C3C(O)CC21C` (stereo not given), the Potency is 0.217 µM (active).

Turning to `C/C=C/C=C/C=C/C(=O)O[C@@H]1C=C(CO)C(O)(C(=O)O)[C@@]2(C)CCCC(C)(C)[C@H]12` (stereo not given in full), the Potency result is “inactive”. Same read-out and setting: for `C=C(C)C(=O)O[C@H]1C[C@@](C)(O)C2(O)CCC(C)(/C=C3/OC(=O)C(COC)=C31)O2` (stereo not given in full) the value was 0.453 µM (active); for `C=CC(C)(CC/C=C(\C)CC/C=C(\C)CC(O)/C=C(\C)C(=O)O)O[C@@H]1O[C@H](CO)[C@@H](O)[C@H](O)[C@H]1O[C@@H]1O[C@H](CO)[C@@H](O)[C@H](O)[C@H]1O` (stereo not given in full), “inactive”. In the case of `CC1(CO)CCCC2(C)C1C(OC(=O)c1ccccc1)C=C1C(=O)OCC12O` (stereo not given), the Potency is 1.61 µM (active). On the same count and under the same terms, for `COC(=O)CC(C)(O)CC(=O)OCc1ccc(O[C@@H]2O[C@H](CO)[C@@H](O)[C@H](O)[C@H]2O)cc1` (stereo not given in full) the value was “inactive”; for `C=C(C)C(O)COc1ccc(CC(=O)O)cc1` (stereo not given), “inactive”. Still for that read-out and setting: to `CO[C@H]1[C@@H](O)[C@H](O[C@H]2CC[C@@]3(C)C(CCC4C3CC[C@]35COC6(COC(=O)C6)C3CCC45O)C2)O[C@@H](C)[C@@H]1OC1OC(CO)C(OC2OC(CO)C(O)C(O)C2O)C(O)C1O` (stereo not given in full) belongs 1.1 µM (active). Still for that read-out and setting: to `CC(CCC1(O)OC2CC3C4CC=C5CC(O[C@@H]6O[C@H](CO)[C@@H](O[C@@H]7O[C@@H](C)[C@H](O)[C@@H](O)[C@H]7O)[C@H](O)[C@H]6O[C@@H]6O[C@@H](C)[C@H](O)[C@@H](O)[C@H]6O)CCC5(C)C4CCC3(C)C2C1C)CO[C@@H]1O[C@H](CO)[C@@H](O)[C@H](O)[C@H]1O` (stereo not given in full) belongs 3.48 µM (active); to `CC1(C)CC[C@]2(C(=O)O)CC[C@]3(C)C(=CCC4[C@@]5(C)CC[C@H](O[C@@H]6O[C@H](C(=O)O)[C@@H](O[C@@H]7OC[C@@H](O)[C@H](O)[C@H]7O)[C@H](O)[C@H]6O)C(C)(C)C5CC[C@]43C)C2C1O` (stereo not given in full), “inactive”; to `CC(C)(C#N)c1ccc(N2C(=O)OCc3cnc4ccc(-c5cnc6ccccc6c5)cc4c32)cc1`, 1.46 µM (active).

`CC1(C)CCC2(C(=O)OC3OC(CO)C(O)C(O)C3O)CCC3(C)C(=CCC4C5(C)CCC(OC6OC(C(=O)O)C(OC7OC(CO)C(O)C(O)C7O)C(OC7OC(CO)C(O)C(O)C7O)C6O)C(C)(C)C5CCC43C)C2C1` (stereo not given): the viability, % of control is 109% [at 9.25 µM]. Regarding `O=C1NC2CCCCN2C12CCN(CCCN1c3ccccc3CCc3ccc(Cl)cc31)CC2` (stereo not given), the Potency is 4.61 µM (active). Consider `Cc1ccc(-c2c(-c3nn(C)c4ncnc(N5CCC(N6CCCCC6)C5)c34)cnn2C)cc1` (stereo not given), for which the Potency entry was “inactive”. Still for that read-out and setting: to `CC1=CC(=O)CC(C)(C)[C@@]1(O)/C=C/C(C)O[C@@H]1O[C@H](CO)[C@@H](O)[C@H](O)[C@H]1O` (stereo not given in full) belongs “inactive”.
